These results are taken from the supplement of paper PMC3414501.

Structures are written as SMILES. Counter-ions that a name gives are not always drawn.

For experiment [1], the system named is S. cerevisiae SK1 pCDA2-eGFP (USY613), sporulating. Kind of experiment: CDA2-GFP sporulation assay sensitivity score (z-score vs DMSO controls); higher = stronger inhibition of sporulation, active = hit call of the paper.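 Also: active if sensitivity score above 5.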
For experiment [2], the system named is S. cerevisiae NKY1551 his4x/his4B, sporulating. Kind of experiment: HIS4 meiotic recombination assay sensitivity score (z-score vs DMSO controls); higher = stronger inhibition of sporulation/recombination, active = hit call of the paper.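 Also: active if sensitivity score above 5.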
Experiment [3] concerns S. cerevisiae AD1-9 (efflux-pump deficient), vegetative growth in YPD. Kind of experiment: growth sensitivity score (doubling time z-score vs DMSO controls); higher = slower growth, strongly negative scores also mark growth inhibition (complete suppression), active = hit call of the paper. In outline:
(§1)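 Saccharomyces cerevisiae strains BY4741 and AD1-9 were seeded in rich medium in microtiter plates at an OD600 of 0.065. Compounds were added at a 1:100 dilution of DMSO stock. Optical density was read every 15 min for 24 hours on a Tecan GENios reader. Average doubling time was the time taken to reach a set generation point divided by generation number, and the growth sensitivity score was (compound mean − DMSO-control mean)/DMSO-control SD, using eight DMSO controls per experiment.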

The test system of experiment [4] is S. cerevisiae BY4741 (wild-type), vegetative growth in YPD. The experiment is described as above. An outline of the steps: as §1

In the case of `CCc1ccc(CCOc2ccc(CC3SC(=O)NC3=O)cc2)nc1` (centres undefined) [Pioglitazone hydrochloride] (stock concentration (mM, diluted 1:100): 9.1), the “CDA2-GFP sporulation assay sensitivity score” value in experiment [1] was 2.87 (inactive). Also, the “HIS4 meiotic recombination assay sensitivity score” value in experiment [2] was 0.36 (inactive). Also, the growth sensitivity score in experiment [3] was -1.03 (inactive); in experiment [4] it was -0.08 (inactive).

For `OCCOCCN1CCN(C2=Nc3ccccc3Sc3ccccc32)CC1` [Quetiapine hemifumarate] (stock concentration (mM, diluted 1:100): 7.7), in experiment [1], the “CDA2-GFP sporulation assay sensitivity score” value was 9.6 (active). In experiment [2], the “HIS4 meiotic recombination assay sensitivity score” value was 5.3 (active). The results for the growth sensitivity score in experiment [3] and in experiment [4] were 0.31 (inactive) and 1.12 (inactive), respectively.

In the case of `C=CC1=C(C(=O)O)N2C(=O)[C@@H](NC(=O)/C(=N\O)c3csc(N)n3)[C@H]2SC1` [Cefdinir] (stock concentration (mM, diluted 1:100): 10), in experiment [1], the “CDA2-GFP sporulation assay sensitivity score” value is 3.95 (inactive). In experiment [2], the “HIS4 meiotic recombination assay sensitivity score” value is 0 (inactive). The growth sensitivity score in experiment [3] was -1.07 (inactive); in experiment [4], -0.67 (inactive).

`CC(N/C(=N\C#N)Nc1ccncc1)C(C)(C)C` (centres undefined) [Pinacidil monohydrate] (stock concentration (mM, diluted 1:100): 10): in experiment [1], the “CDA2-GFP sporulation assay sensitivity score” value is 1.62 (inactive). For the same compound, the “HIS4 meiotic recombination assay sensitivity score” value in experiment [2] is -1.38 (inactive). Also, the growth sensitivity score was -0.96 (inactive) in experiment [3] and 1.52 (inactive) in experiment [4].

For the compound `COc1ccccc1N1CCN(CCCNc2cc(=O)n(C)c(=O)n2C)CC1` [Urapidil hydrochloride] (stock concentration (mM, diluted 1:100): 10), the “CDA2-GFP sporulation assay sensitivity score” value in experiment [1] was 1.04 (inactive). Also, the “HIS4 meiotic recombination assay sensitivity score” value in experiment [2] is -0.7 (inactive). The growth sensitivity score in experiment [3] was -0.84 (inactive); in experiment [4], 0.85 (inactive).

Turning to `C[C@@H]1C[C@H]2[C@@H]3C[C@H](F)C4=CC(=O)C(Cl)=C[C@]4(C)[C@@]3(F)[C@@H](O)C[C@]2(C)[C@@]1(O)C(=O)CO` [Halometasone monohydrate] (stock concentration (mM, diluted 1:100): 10), the “CDA2-GFP sporulation assay sensitivity score” value in experiment [1] is 0.27 (inactive). The “HIS4 meiotic recombination assay sensitivity score” value in experiment [2] is -1.12 (inactive). Besides, the figures for the growth sensitivity score in experiment [3] and in experiment [4] were 2.32 (active) and -0.26 (inactive), respectively.

Regarding `O=C(NCCO[N+](=O)[O-])c1cccnc1` [Nicorandil] (stock concentration (mM, diluted 1:100): 10), in experiment [1], the “CDA2-GFP sporulation assay sensitivity score” value is -0.11 (inactive). Further, the “HIS4 meiotic recombination assay sensitivity score” value in experiment [2] is 0.03 (inactive). Moreover, the values for the growth sensitivity score in experiment [3] and in experiment [4] were -1.47 (inactive) and -2.59, respectively.

As for `C[C@]12C=CC(=O)C=C1CC[C@@H]1[C@@H]2[C@@H](O)C[C@@]2(C)[C@H]1CC[C@]2(O)C(=O)COC(=O)CCC(=O)O` (stock concentration (mM, diluted 1:100): 10), in experiment [1], the “CDA2-GFP sporulation assay sensitivity score” value is -0.32 (inactive). Moreover, the “HIS4 meiotic recombination assay sensitivity score” value in experiment [2] was -0.86 (inactive). In addition, the growth sensitivity score is -0.63 (inactive) in experiment [3] and -0.61 (inactive) in experiment [4].

In the case of `CC(=O)O[C@H]1C[C@@H]2CC[C@@H]3[C@H](CC[C@@]4(C)[C@H]3C[C@H]([N+]3(C)CCCCC3)[C@@H]4OC(C)=O)[C@@]2(C)C[C@@H]1N1CCCCC1` [Vecuronium bromide] (stock concentration (mM, diluted 1:100): 10), in experiment [1], the “CDA2-GFP sporulation assay sensitivity score” value was 1.32 (inactive). Further, the “HIS4 meiotic recombination assay sensitivity score” value in experiment [2] was -1.64 (inactive). Also, the growth sensitivity score is -5.36 in experiment [3] and 0.21 (inactive) in experiment [4].

For the compound `COc1cccc2c1C(=O)c1c(O)c3c(c(O)c1C2=O)C[C@@](O)(C(=O)CO)C[C@@H]3O[C@H]1C[C@H](N)[C@@H](O)[C@H](C)O1` [Epirubicin hydrochloride] (stock concentration (mM, diluted 1:100): 9.4), the “CDA2-GFP sporulation assay sensitivity score” value in experiment [1] was -0.4 (inactive). Also, in experiment [2], the “HIS4 meiotic recombination assay sensitivity score” value is -1.39 (inactive). Also, the values for the growth sensitivity score in experiment [3] and in experiment [4] were 93.9 (active) and 11.8 (active), respectively.

For `C#C[C@]1(O)CC[C@H]2[C@@H]3[C@H](C)CC4=C(CCC(=O)C4)[C@H]3CC[C@@]21C` [Tibolone] (stock concentration (mM, diluted 1:100): 10), the “CDA2-GFP sporulation assay sensitivity score” value in experiment [1] was 5.97 (inactive). Moreover, the “HIS4 meiotic recombination assay sensitivity score” value in experiment [2] was 1.06 (inactive). Besides, the growth sensitivity score in experiment [3] was 10.2 (active); in experiment [4], 0.52 (inactive).

Regarding `CN(C)CCOC(C)(c1ccccc1)c1ccccn1` (centres undefined) [Doxylamine succinate] (stock concentration (mM, diluted 1:100): 10), the “CDA2-GFP sporulation assay sensitivity score” value in experiment [1] is -0.3 (inactive). The “HIS4 meiotic recombination assay sensitivity score” value in experiment [2] was 1.01 (inactive). The growth sensitivity score in experiment [3] is -0.68 (inactive); in experiment [4], 1.39 (inactive).

For `O=C(O)c1cc(/N=N/c2ccc(S(=O)(=O)Nc3ccccn3)cc2)ccc1O` [Sulfasalazine] (stock concentration (mM, diluted 1:100): 10), the “CDA2-GFP sporulation assay sensitivity score” value in experiment [1] is 2.13 (inactive). The “HIS4 meiotic recombination assay sensitivity score” value in experiment [2] was -0.54 (inactive). For the same compound, the growth sensitivity score in experiment [3] was -2.95; in experiment [4], -2.26.

Turning to `COc1ccc(/C=C/C(=O)Nc2ccccc2C(=O)O)cc1OC` [Tranilast] (stock concentration (mM, diluted 1:100): 10), the “CDA2-GFP sporulation assay sensitivity score” value in experiment [1] is 0.24 (inactive). The “HIS4 meiotic recombination assay sensitivity score” value in experiment [2] was 0.1 (inactive). For the same compound, the growth sensitivity score in experiment [3] is -1.78 (inactive); in experiment [4], -0.6 (inactive).

`CN1CCCCC1CCN1c2ccccc2Sc2ccc([S+](C)[O-])cc21` (centres undefined) [Mesoridazine] (stock concentration (mM, diluted 1:100): 10): the “CDA2-GFP sporulation assay sensitivity score” value in experiment [1] is -0.29 (inactive). Further, the “HIS4 meiotic recombination assay sensitivity score” value in experiment [2] was -1.59 (inactive). Further, the growth sensitivity score in experiment [3] is 278 (active); in experiment [4], 66 (active).

Regarding `CCCc1nc(C)c2c(=O)nc(-c3cc(S(=O)(=O)N4CCN(CC)CC4)ccc3OCC)[nH]n12` [Vardenafil citrate] (stock concentration (mM, diluted 1:100): 7.2), the “CDA2-GFP sporulation assay sensitivity score” value in experiment [1] was 4.72 (inactive). The “HIS4 meiotic recombination assay sensitivity score” value in experiment [2] was -0.18 (inactive). In addition, the figures for the growth sensitivity score in experiment [3] and in experiment [4] were 0.43 (inactive) and -0.19 (inactive), respectively.
